Test results from PubChem BioAssay AID743398 (Broad Institute, 2014).
Hit rate of the full screen: of about 300,000 compounds, about 3,600 (1.2%) were called active. No stated cut-off is given here; in the data, active means activation above about 30% (passing the limit was not always enough); inconclusive means no clear call, values can overlap the other calls. The list comes from a sample in which actives are over-represented; it also holds similar structures and randomly drawn compounds.

experiment: activation of beta-catenin signaling reporter – cell-based, plate reader, single point, primary screen (AID 743398); settings: Wnt/beta-catenin reporter cell assay, activator, at 9.35 µM, stronger effect = higher value;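 further: 0% = neutral control wells and 100% = positive control wells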

activation, active:
CCOC(=O)c1cccc(NC(=O)c2ccc(F)cc2F)c1 46.1%
Cc1ccc(C(=O)Nc2nc3ccc(Cl)cc3s2)o1 36.2%
Cc1ccc(C(=O)c2c(NC(=O)c3ccncc3)sc3c2CCCC3)cc1 38.4%
Brc1ccc(-c2noc(-c3ccccc3)n2)o1 43.9%
O=C(COc1ccc(/C=N/NC(=O)c2ccc(O)cc2)cc1)Nc1ccc([N+](=O)[O-])cc1 46.5%
FC(F)(F)c1ccnc(Oc2ccc(C3=NCCS3)cc2)c1 50.4%
O=C(NCCC1=CCCCC1)c1ccc(-n2cncn2)cc1 36.7%
O=C(O)CSCc1nc2ccccc2s1 39.2%
COc1cccc(C(O)c2nc3ccccc3n2C)c1 (stereo not drawn) 47.8%
Cc1ccc(C(=O)NNC(=O)c2ccc3c(c2)OCCO3)cc1 43.9%
NC(=O)COC(=O)/C=C/c1ccc2ccccc2n1 48.3%
CC(C)(C)C(=O)CSc1nc2ccccc2o1 52.3%

activation, inactive:
COc1ccc(C(=O)Nc2nc(-c3ccc(OC)cc3)c(-c3ccc([N+](=O)[O-])cc3)s2)cc1 -2.22%
CCOC(=O)C=Cc1ccc(C(=O)OCC)[nH]1 -4.57%
COc1ccc(C2/C(=C(/O)c3ccccc3)C(=O)C(=O)N2C)c(OC)c1 (stereo not drawn) 0.335%
C[C@H](O)[C@@H]1CN2CCc3ccc(-c4ccc5c(c4)OCO5)cc3[C@@H]2C[C@@H]1N(C)C(=O)C1CCCCC1 23.5%
Cc1cccc(C)c1NC(=O)CNC(=O)c1ccc2c(c1)OCCO2 13.2%
COc1cccc(-c2cnc3c(NC(C)=O)cc(-c4cccc(NC(C)=O)c4)cn23)c1 -2.59%
CCCCNC(=O)C[C@@H]1C[C@@]2(C(=O)OCC)CCC=C2N(Cc2cccc3ccccc23)C1=O -1.83%
O=C(NS(=O)(=O)c1cccs1)[C@H]1O[C@@H](n2ccc(=O)[nH]c2=O)[C@H](O)[C@@H]1O -2.42%
Cc1ccc(S(=O)(=O)N2CCN(C(=O)COC(=O)c3c(C)cc(C)cc3C)CC2)c(C)c1 -2.2%
CC(NC(=O)COC(=O)c1cc(=O)[nH]c2ccccc12)c1ccccc1 (stereo not drawn) -11.1%
CCOC(=O)C1(C)CCCN(C(=O)c2cccc(Cl)c2)C1 (stereo not drawn) -1.09%
Cc1c(C(=O)NCc2ccc(C#N)cc2)sc(=O)n1Cc1ccc(C(=O)N(C)C)cc1 -0.79%
O=c1oc2ccccc2c(=O)c2ccccc12 -3.29%
COc1ccc(C(O)c2nc(-c3ccc(OC)nc3)cs2)cc1 (stereo not drawn) -2.19%
O=C(NCCS(=O)(=O)NCc1ccc(Cl)cc1)c1ccccc1 -1.51%
CN(CCc1ccccc1)C(=O)c1cccc(NC(=O)Cc2cccc(NC(=O)C3CCCN(C(=O)C4CCC4)C3)c2)c1 (stereo not drawn) -3.51%
CCOC(=O)N(C)c1c(CC)nc2c(OCc3ccccc3C(=O)OC)cccn12 4.08%
O=C(c1cc(COc2ccc(F)cc2F)on1)N1CCOCC1 12.4%
CC(C)(C)CC(=O)Nc1nc(C(N)Cc2ccc(C(F)(F)F)cc2)cs1 (stereo not drawn) -3.02%
COc1ccc(OCc2cc(C(=O)NCC3(C)COC3)no2)c(Cl)c1 7.69%
Cc1cccc(OCC(=O)NCCCNC(=O)c2ccccn2)c1 -0.523%
CC(C)Cc1cc(C(=O)NCCc2ccccc2)no1 28.6%
N/C(=N\OC(=O)Cc1ccc([N+](=O)[O-])cc1)c1ccccn1 1.55%
CN1CCCCC(NC(=O)C(C)(C)C)C1=O (stereo not drawn) -0.306%
O=[N+]([O-])c1ccc(Sc2n[nH]c(-c3ccco3)n2)nc1 -0.107%
Cc1ccc(-c2nc3c(Cl)cc(C(F)(F)F)cn3c2Cc2cccc(Cl)c2)cc1 -3.09%
CN1C(=O)C(Br)(Br)CC1c1cccnc1 (stereo not drawn) 0.101%
CCOC(=O)c1sc(NC(=O)COc2ncnc3ccccc23)c(C(=O)OCC)c1C -6.66%
O=C(c1ccc(N2CCCC2=O)cc1)N1CCN(c2ccc(C(F)(F)F)cc2[N+](=O)[O-])CC1 -1.11%
COc1ccc(NC(=O)C2Cc3c(-c4cccc(NC(C)=O)c4)ccnc3O2)cc1OC (stereo not drawn) -0.676%
CCCCCCN1CCN(C2CN(Cc3cn(Cc4ccc(F)cc4)nn3)S(=O)(=O)C2)CC1 (stereo not drawn) -5.62%
O=C(N/N=C/c1ccc(O)cc1)/C(=C/c1ccc([N+](=O)[O-])cc1)NC(=O)c1ccccc1 0.356%
C[C@H]([C@@H](O)[C@@H](O)[C@@H](C)C(C)(C)C)[C@H]1CC[C@H]2C3CC[C@H]4C[C@H](OS(=O)(=O)O)[C@@H](OS(=O)(=O)O)C[C@]4(C)[C@H]3CC[C@]12C (stereo partly drawn) -0.623%
O=C(NC(=O)N1CCOCC1)c1ccccc1 -2.28%
COC(=O)c1ccc(CN2C(=O)[C@]3(OCCC=C[C@H]3C)c3c(Br)cccc32)cc1 -10.3%
C=CC1=CCN(S(=O)(=O)C(C)(C)C)[C@@H]1CCO -5.37%
O=C(c1ccc(N2CCOCC2)c([N+](=O)[O-])c1)N1CCN(c2ccccc2F)CC1 -6.11%
Cc1cccc(C)c1NC(=O)COC(=O)c1c(C)nn(-c2ccccc2)c1C 2.07%
COc1cccc(CNc2nc3cc(-c4csc5ccccc45)sc3c(=O)n2C)c1 -2.71%
COC(=O)c1ccc(OC(=O)c2cnccn2)cc1 -1.23%
O=C(O)c1cc(S(=O)(=O)N(Cc2ccccc2)c2ccccc2)ccc1Cl 1.67%
CCOc1cc(/C=C2\C(=N)N3N=C(C)SC3=NC2=O)ccc1OCCOc1ccccc1 0.097%
O=C(Nc1ccncc1)c1cc2ccccc2o1 -4.19%
CCCc1nc2c3ccccc3ccn2c1Cc1ccccc1C(F)(F)F -0.94%
COc1ccc(C(=O)O/N=C(\N)c2ccccn2)cc1[N+](=O)[O-] 17%
COc1ccc(-c2cc3c(c4c2ccn4C)C2CCC3C2)cn1 (stereo not drawn) -0.553%
